Most compounds without a hit are left out; they make up all but 3% or so of the library.
TRPM1 prom inh: inhibitors of MITF-dependent TRPM1 promoter reporter, primary screen, cell-based, SK-MEL-5, single point, luciferase | SK-MEL-5 TRPM1 promoter luciferase, 24 h | inhibition, % at 12.5 µM | 330,000 compounds, 0.83% hits;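 active = mean inhibition across replicates of 60% or more, whatever share of single replicates reaches that level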
Peg3 prom inh: Peg3 promoter-driven luciferase inhibitors, primary screen, cell-based, HeLa, luciferase luminescence; AID 588405, 2011; inhibition, % at 20 µM; HeLa PEG-Prom luciferase reporter, overnight; 360,000 compounds, 1.7% hits;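 active = inhibition of at least 50% at 20 µM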
KKLEB cytotox: cytotoxicity in KKLEB CF airway cells, primary screen, cytotoxicity control for CF NF-kB inhibitor project, cell-based, uHTS, fluorescence assay plates | AID 602141, 2011 | activity change (cytotoxicity), % at 5 µM | 360,000 compounds, 0.36% hits | KKLEB CF airway cells viability, ATPlite luminescence, overnight; stronger effect = lower value; cells stimulated with P. aeruginosa culture filtrate;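 active = corrected activity change at or below -50% at 5 µM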
CF NFkB block: inhibitors of PAF-induced NF-kB signaling, primary screen, cell-based, GFP fluorescence, uHTS; inhibition, % at 5 µM; 360,000 compounds, 0.86% hits; KKLEB NF-kB-GFP reporter, GFP fluorescence overnight;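 active = at least 50% inhibition at 5 µM, scaled per plate between neutral and stimulator controls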;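 also: PAF is a Pseudomonas aeruginosa culture filtrate used as stimulus; plate controls were PAF-stimulated DMSO wells for no effect and unstimulated DMSO wells for full effect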
HIF-2a inh: HIF-2a reporter inhibitors, primary screen, luminescence, 786-0 RCC cells; 786-0 RCC cells HIF-2a reporter, luciferase luminescence, overnight; inhibition, % at 18.8 µM; 360,000 compounds, 0.72% hits;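 active = inhibition of the luminescence signal of 40% or more relative to plate controls, in a single-dose primary screen at 18.75 µM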
ABHD5 PLIN5 PPI: ABHD5-PLIN5 interaction inhibitors, primary screen, cell lysate, split luciferase complementation, luminescence; 360,000 compounds, 0.78% hits; Perilipin-5 (Homo sapiens) + 1-acylglycerol-3-phosphate O-acyltransferase ABHD5 (Homo …; inhibition, % at 4 µM; Split G. princeps luciferase complementation, 4 h;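 active = inhibition above the mean inhibition across every tested compound plus 3 SD, cut at about 22% in these data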;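 also: 0% = DMSO only wells and the 100% control is not disclosed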
Target sequence (Q00G26 whole entry, looked up): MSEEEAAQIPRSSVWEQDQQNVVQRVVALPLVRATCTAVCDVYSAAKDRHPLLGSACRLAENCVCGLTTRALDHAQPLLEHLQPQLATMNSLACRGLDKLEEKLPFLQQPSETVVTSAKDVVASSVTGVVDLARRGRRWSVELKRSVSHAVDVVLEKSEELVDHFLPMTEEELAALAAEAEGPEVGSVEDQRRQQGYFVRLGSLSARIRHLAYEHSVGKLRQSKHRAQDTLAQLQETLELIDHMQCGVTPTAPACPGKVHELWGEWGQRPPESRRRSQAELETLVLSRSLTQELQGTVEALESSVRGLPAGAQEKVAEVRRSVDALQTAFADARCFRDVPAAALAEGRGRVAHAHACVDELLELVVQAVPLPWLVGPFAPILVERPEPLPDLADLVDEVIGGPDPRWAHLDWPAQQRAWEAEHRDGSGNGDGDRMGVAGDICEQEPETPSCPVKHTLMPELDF
Target sequence (Q8WTS1 whole entry, looked up): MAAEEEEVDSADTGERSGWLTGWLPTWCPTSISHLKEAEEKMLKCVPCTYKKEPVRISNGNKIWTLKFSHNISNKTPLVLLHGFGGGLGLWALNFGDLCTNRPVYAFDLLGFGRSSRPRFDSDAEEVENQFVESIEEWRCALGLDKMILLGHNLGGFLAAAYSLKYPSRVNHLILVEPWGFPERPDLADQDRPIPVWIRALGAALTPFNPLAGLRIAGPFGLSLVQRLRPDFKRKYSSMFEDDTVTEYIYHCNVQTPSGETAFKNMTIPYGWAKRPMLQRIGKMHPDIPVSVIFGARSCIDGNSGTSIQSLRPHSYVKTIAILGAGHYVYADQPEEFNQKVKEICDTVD
ABHD5-PLIN5 conf: ABHD5-PLIN5 interaction inhibitors, confirmation, biochemical, luminescence | 2,200 compounds, 67% hits | shares compounds with ABHD5 PLIN5 PPI | AID 651612, 2012 | inhibition, % at 4 µM; in the data active = inhibition above about 23%;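 also: 0% = DMSO vehicle wells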
HNF4 split-luc: HNF4 dimerization inhibitors, counter-screen for ABHD5-PLIN5 interaction inhibitor project, biochemical, split-luciferase complementation, luminescence; shares compounds with ABHD5 PLIN5 PPI; inhibition, % at 4 µM; 2,200 compounds, 77% hits;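 active = mean inhibition across replicate wells exceeding the computed hit threshold, cut at about 13% in these data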;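 also: light from luciferase halves that rejoin when HNF4 fusion proteins dimerize; 0% = DMSO only wells and the 100% control is not given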
Starred values were filed as active, the others as inactive; · = no result shown.

SMILES	TRPM1 prom inh	Peg3 prom inh	KKLEB cytotox	CF NFkB block	HIF-2a inh	ABHD5 PLIN5 PPI	ABHD5-PLIN5 conf	HNF4 split-luc
O=C(/C=C/c1cccc(OCc2ccccc2)c1)c1cccnc1	-7	14	11	1	0	36*	61*	70*
CCc1ccc(-c2nc(CS(=O)CC(=O)NC3CCCCCC3)c(C)o2)cc1 (stereo not given)	-14	-17	10	-21	5	-11	·	·
N#C/C(=C/c1ccc(N2CCOCC2)o1)C(=O)NC1CCCCC1	-39	-121	8	-7	-164	27*	13	34*
COc1ccc(S(=O)(=O)Nc2cccc3c2O[C@H](CN(C)Cc2ccncc2)[C@@H](C)CN([C@H](C)CO)C3=O)cc1	11	-4	12	-16	12	24*	3	0
Cc1ccccc1Nc1nc2nonc2nc1N1CCOCC1	9	20	4	-16	8	25*	1	2
Cc1cc(NC(=O)CC2Oc3ccccc3NC2=O)ccc1Br (stereo not given)	14	16	-4	0	-25	-2	·	·
CN(C)CCCN(C(=O)c1ccc2c(c1)CCCC2)c1nc2ccc(Cl)cc2s1	-17	108*	-24	11	-4	28*	11	10
Cc1ccc2nc(Cl)c(/C=C/C(=O)c3ccco3)cc2c1	-53	16	-22	41	-165	24*	92*	86*
CC1CCCCN1Cc1c(O)ccc2c(=O)c(-c3nc4ccccc4s3)c(N)oc12 (stereo not given)	5	-32	10	-30	-61	29*	7	8
Cc1ccc(NC(=O)CN(C)C(=O)COc2ccc(Br)cc2)cc1	·	2	-7	6	4	-3	·	·
COc1ccccc1-c1nc2c(c(SCC(=O)N3CCCCC3)n1)Cc1c(CO)cnc(C)c1O2	12	30	2	10	8	4	·	·
CC1CN(c2ccc([N+](=O)[O-])c(NCCOc3ccccc3)c2)CCN1 (stereo not given)	-4	26	-8	6	-11	29*	16	0
Oc1ccc2sc(-c3ccccc3O)c(-c3ccc(OCCN4CCCCC4)cc3)c2c1	·	·	·	·	-3	27*	18	·
NC(=O)c1ccc(-n2c(CCC(=O)O)ccc2-c2cccs2)cc1	-6	4	-5	-3	3	31*	0	40*
Cc1cccc(N2CCN(C(=S)Nc3ccc4nc(N5CCN(C)CC5)cc(C)c4c3)CC2C)c1 (stereo not given)	47	76*	-39	10	11	25*	10	-4
O=C(O)c1ccc2nc(-c3ccco3)c(-c3ccco3)nc2c1	5	4	14	-11	18	27*	82*	94*
CC(NS(=O)(=O)CCNC(=O)c1ccccc1)c1ccccc1 (stereo not given)	-2	17	-10	3	16	4	·	·
COc1ccc(CCNC(=O)C(C)n2nc(C)c3c(C)n(-c4ccc(C)cc4)nc3c2=O)c(OC)c1 (stereo not given)	23	20	18	-14	10	8	·	·
Cc1ccccc1NS(=O)(=O)c1ccc2[nH]cc(C(=O)N(C)Cc3ccco3)c(=O)c2c1	7	1	-1	7	19	1	·	·
O=C(NCc1ccco1)c1cccc2c1C(=O)c1ccc(N3CCCC3)cc1S2(=O)=O	-5	-16	17	-17	-13	26*	33*	73*
O=C1C(Cl)=C(N2CCOCC2)C(=O)N1c1ccccc1Cl	3	-29	-3	2	-6	30*	59*	85*
CCNC(=O)NCc1c(C)c(C)n(Cc2ccccc2)c1-n1cccc1	-2	8	11	-12	19	8	·	·
Cc1ccc(CN2[C@@H](CC(C)C)COCCS2(=O)=O)cc1	1	5	-7	16	8	0	·	·
CC1(C(=O)Nc2cccc3cccnc23)CCN1Cc1cccc2c1OCO2 (stereo not given)	·	-2	6	15	0	-1	·	·
CN(C)CCCN(C(=O)CCc1ccccc1)c1nc2ccc(Cl)cc2s1	6	108*	-40	34	-20	39*	24*	1
SMILES	TRPM1 prom inh	Peg3 prom inh	KKLEB cytotox	CF NFkB block	HIF-2a inh	ABHD5 PLIN5 PPI	ABHD5-PLIN5 conf	HNF4 split-luc
COc1ccc(C2c3ccc4ccccc4c3Oc3ncn(Cc4ccco4)c(=N)c32)cc1OC (stereo not given)	27	42	-10	37	-9	13	·	·
CC(NC(=O)COC(=O)C1CCC1)c1ccccc1 (stereo not given)	-2	-3	-4	13	6	23*	4	1
COc1ccc(/C=C/C(=O)OCC(=O)c2ccccc2F)cc1	-23	-303	1	-7	-236	7	·	·
O=C(/C=C/c1ccc([N+](=O)[O-])cc1)c1cccnc1	-1	3	-9	23	29	30*	83*	93*
COCC1=C(C(=O)OC)C(c2ccco2)n2ncnc2N1 (stereo not given)	·	0	7	-8	18	38*	-3	9
OC(COC1CCCCC1)CN1CCCCC1 (stereo not given)	-2	-5	7	0	2	0	·	·
O=[N+]([O-])c1ccc(-c2ccc(/C=N/Nc3nc(N4CCCCC4)nc(N4CCCCC4)n3)o2)cc1	-11	14	-7	-17	-3	3	·	·
CCCNc1ncc2c(=O)[nH][nH]c(=O)c2n1	8	13	13	4	7	2	·	·
OC(c1ccccc1)(c1ccccc1)C1CCN(CCCOc2ccc3c(c2)CCCC3)CC1	·	·	·	·	4	1	·	·
Cn1c(NCCN2CCCCC2)cc(=O)n(C)c1=O	2	4	-6	3	8	28*	-1	3
Cc1ccc(/C=C2/NC(=O)N(c3ccccc3)C2=O)o1	-30	-132	10	3	-107	19	·	·
Cc1ccc(-c2nc(C)sc2CC(=O)NCc2ccco2)cc1	-3	7	0	-8	16	27*	27*	33*

Source: PubChem (several laboratories)
